# Assays:
# Format in all cases: functional
# Plasmodium falciparum [1] = test: GSK_TCMDC: Inhibition of Plasmodium falciparum 3D7 in whole red blood cells, using parasite LDH activity as an index of growth. Test compounds present at 2uM
# Plasmodium falciparum [2] = test: GSK_TCMDC: Inhibition of Plasmodium falciparum Dd2 in whole red blood cells, using parasite LDH activity as an index of growth. Test compounds present at 2uM
# HepG2 = test: GSK_TCMDC: Percent inhibition of human HepG2 cell line. Test compounds present at 10uM.
smiles,measurement,setting,value
CS(=O)(=O)c1ccc(-c2cncc(Nc3cccc([N+](=O)[O-])c3)c2)cc1,Inhibition,Plasmodium falciparum [1],97%
same,Inhibition,Plasmodium falciparum [2],70%
same,Inhibition,HepG2,6%
CCOc1ccc(OCC)c(N2CCN(CCCCNC(=O)c3ccc(NC(=O)c4ccc(Cl)cc4)cc3)CC2)c1,Inhibition,Plasmodium falciparum [1],97%
same,Inhibition,Plasmodium falciparum [2],40%
same,Inhibition,HepG2,13%
CCCCCN1CCC(NC(=O)c2ccc(C(=O)Nc3ccc(C(C)C)cc3)cc2)CC1.O=C(O)C(F)(F)F,Inhibition,Plasmodium falciparum [1],98%
same,Inhibition,Plasmodium falciparum [2],9%
same,Inhibition,HepG2,41%
COc1cc(C=CC(=O)N2CCC(CCN3CCC(c4c[nH]c5ccccc45)CC3)CC2)cc(OC)c1,Inhibition,Plasmodium falciparum [1],92%
same,Inhibition,Plasmodium falciparum [2],23%
same,Inhibition,HepG2,39%
CC(C)COc1ccc(Cl)cc1Cc1ccc(-c2nc3c(F)cccc3[nH]2)o1,Inhibition,Plasmodium falciparum [1],98%
same,Inhibition,Plasmodium falciparum [2],47%
same,Inhibition,HepG2,15%
O=C(O)C(F)(F)F.O=S(=O)(NCCN1CCCC1)c1cccc(-c2ccc(CNC3Cc4ccccc4C3)cc2)c1,Inhibition,Plasmodium falciparum [1],99%
same,Inhibition,Plasmodium falciparum [2],74%
same,Inhibition,HepG2,79%
O=S(=O)(c1cccc2cccnc12)N1CCN(C2CCCCC2)CC1,Inhibition,Plasmodium falciparum [1],96%
same,Inhibition,Plasmodium falciparum [2],10%
same,Inhibition,HepG2,15%
CCN(CC(C)O)C(=O)c1ccc(-c2cccc(-c3nc4cccc(C)c4[nH]3)c2)cc1 (stereo not drawn),Inhibition,Plasmodium falciparum [1],100%
same,Inhibition,Plasmodium falciparum [2],32%
same,Inhibition,HepG2,28%
CS(=O)(=O)c1ccc(-n2nc(C(F)(F)F)cc2-c2ccc(C=NOCC(=O)O)o2)cc1,Inhibition,Plasmodium falciparum [1],87%
same,Inhibition,Plasmodium falciparum [2],0%
same,Inhibition,HepG2,0%
Cc1cc(F)ccc1-c1nc(Nc2ccncc2)c2ccn(C)c2n1,Inhibition,Plasmodium falciparum [1],89%
same,Inhibition,Plasmodium falciparum [2],8%
same,Inhibition,HepG2,9%
O=C(/C=C/c1ccc(Cl)c(Cl)c1)NCCCCCCN1CCCN(C(=O)Nc2cc(Cl)cc(Cl)c2)CC1,Inhibition,Plasmodium falciparum [1],98%
same,Inhibition,Plasmodium falciparum [2],2%
same,Inhibition,HepG2,26%

# — ChEMBL document CHEMBL1157539, “Thousands of chemical starting points for antimalarial lead identification” (Nature, 2010)
